# This excerpt belongs to a sample that is enriched for the strongest signals.
# B1: Surfactant Protein D (rat); Neck + Carbohydrate Recognition Domain (NCRD) (Rattus norvegicus) (protein)
# chain: MLLFLLSALVLLTQPLGYLEAEMKTYSHRTMPSACTLVMCSSVESGLPGRDGRDGREGPRGEKGDPGLPGAAGQAGMPGQAGPVGPKGDNGSVGEPGPKGDTGPSGPPGPPGVPGPAGREGALGKQGNIGPQGKPGPKGEAGPKGEVGAPGMQGSAGARGAGPKGERGVPGERGVPGNTGAAGSAGAMGPQGSPGARGPPGLKGDKGIPGDKGAKGESGLPDVASLRQQVEALQGQVQHLQAAFSQYKKVELFPNGQSVGEKIFKTAGFVKPFTEAQLLCTQAGGQLASPRSAAENAALQQLVVAKNEAAFLSMTDSKTEGKFTYPTGESLVYSNWAPGEPNDDGGSEDCVEIFTNGKWNDRACGEKRLVVCEF
# What was measured:
# Assay in all cases: glycan array binding signal (z-score within array); higher = stronger binding
# Conditions in all cases: glycan notation: IUPAC condensed, linker removed
# [1] = molecular target: Fuc(a1-2)Gal(b1-4)GlcNAc(b1-3)Gal(b1-4)GlcNAc
# How it was run: (§1)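 Arrays were curated from the Consortium for Functional Glycomics database, 3228 in total, and kept only where the protein sequence was available. Binding is expressed as a within-array Z-score. This score was averaged across arrays of the same protein sequence at different concentrations or buffers and across linkers, and negative values can be read as non-binding.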
# [2] = molecular target: Fuc(a1-3)[Gal(b1-4)]GlcNAc6S
# How it was run: as §1
# [3] = molecular target: Gal(a1-4)Gal(b1-4)Glc
# How it was run: as §1
# [4] = molecular target: Gal(a1-4)GlcNAc
# How it was run: as §1
# [5] = molecular target: Gal(b1-3)GlcNAc(b1-3)Gal(b1-4)Glc
# How it was run: as §1
# [6] = molecular target: Gal(b1-4)GalNAc(b1-3)[Fuc(a1-2)]Gal(b1-4)GlcNAc
# How it was run: as §1
# [7] = molecular target: GlcNAc(b1-4)GlcNAc(b1-4)GlcNAc(b1-4)GlcNAc(b1-4)GlcNAc(b1-4)GlcNAc
# How it was run: as §1
# [8] = molecular target: Man(a1-2)Man(a1-2)Man(a1-6)[Man(a1-3)]Man
# How it was run: as §1
# [9] = molecular target: Man(a1-2)Man(a1-3)[Man(a1-2)Man(a1-6)]Man
# How it was run: as §1
# [10] = molecular target: Man(a1-2)Man(a1-3)[Man(a1-2)Man(a1-6)]Man(a1-6)[Man(a1-2)Man(a1-2)Man(a1-3)]Man
# How it was run: as §1
# [11] = molecular target: Man(a1-2)Man(a1-6)[Man(a1-3)]Man(a1-6)[Man(a1-2)Man(a1-2)Man(a1-3)]Man
# How it was run: as §1
# [12] = molecular target: Man(a1-2)Man(a1-6)[Man(a1-3)]Man(a1-6)[Man(a1-2)Man(a1-2)Man(a1-3)]Man(b1-4)GlcNAc(b1-4)GlcNAc
# How it was run: as §1
# [13] = molecular target: Man(a1-6)Man
# How it was run: as §1
# [14] = molecular target: Neu5Ac(a2-3)Gal(b1-3)GalNAc(b1-3)Gal(a1-4)Gal(b1-4)Glc
# How it was run: as §1
# [15] = molecular target: Neu5Ac(a2-3)Gal(b1-3)GalNAc(b1-3)Gal(b1-4)GlcNAc
# How it was run: as §1
# [16] = molecular target: Neu5Ac(a2-3)Gal(b1-4)GlcNAc(b1-2)Man(a1-3)[Neu5Ac(a2-6)Gal(b1-4)GlcNAc(b1-2)Man(a1-6)]Man(b1-4)GlcNAc(b1-4)GlcNAc
# How it was run: as §1
# [17] = molecular target: Neu5Ac(a2-3)Gal(b1-4)[Fuc(a1-3)]GlcNAc
# How it was run: as §1
# [18] = molecular target: Neu5Ac(a2-6)Gal(b1-4)GlcNAc(b1-2)Man(a1-3)[Neu5Ac(a2-6)Gal(b1-4)GlcNAc(b1-2)Man(a1-6)]Man(b1-4)GlcNAc(b1-4)GlcNAc
# How it was run: as §1
# [19] = molecular target: Neu5Ac(a2-6)Gal(b1-4)GlcNAc(b1-3)Gal(b1-4)GlcNAc
# How it was run: as §1
# [20] = molecular target: Neu5Ac(a2-8)Neu5Ac(a2-8)Neu5Ac(a2-3)Gal(b1-4)Glc
# How it was run: as §1
binder,measurement,setting,value
B1,glycan array binding signal (z-score),[1],-0.183
same,glycan array binding signal (z-score),[2],0.145
same,glycan array binding signal (z-score),[3],-0.276
same,glycan array binding signal (z-score),[4],-0.242
same,glycan array binding signal (z-score),[5],-0.194
same,glycan array binding signal (z-score),[6],-0.02
same,glycan array binding signal (z-score),[7],-0.108
same,glycan array binding signal (z-score),[8],4.11
same,glycan array binding signal (z-score),[9],3
same,glycan array binding signal (z-score),[10],13.2
same,glycan array binding signal (z-score),[11],4.18
same,glycan array binding signal (z-score),[12],8.4
same,glycan array binding signal (z-score),[13],-0.223
same,glycan array binding signal (z-score),[14],-0.176
same,glycan array binding signal (z-score),[15],-0.198
same,glycan array binding signal (z-score),[16],-0.117
same,glycan array binding signal (z-score),[17],0.004
same,glycan array binding signal (z-score),[18],0.111
same,glycan array binding signal (z-score),[19],-0.105
same,glycan array binding signal (z-score),[20],-0.048
